# Mtb FBA inh: inhibits M. tuberculosis FBA enzyme; actives 2.3% (n = 360,000); purified M. tuberculosis FBA, fluorescence read-out; AID 588726; inhibition, % at 1 µM;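 further: 0% = vehicle and 100% = reference inhibitor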
# BH1578 lux ind: inducers of Vibrio cholerae quorum light production without autoinducers; V. cholerae BH1578 lux reporter, luminescence, 6 h; activation, % at 18.7 µM; actives 0.16% (n = 350,000); in the data active means activation mostly above about 9.7%, no sharp cut-off
# RecA splice inh: blocks M. tuberculosis RecA intein splicing | cell-free RecA intein splicing, fluorescence | actives 0.75% (n = 290,000) | inhibition, % (test concentration not listed) | P9WHJ3 | AID 2221; in the data active means inhibition above about 30%;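 further: 0% = vehicle wells and 100% = reference inhibitor control wells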
# Target sequence (P9WHJ3 whole entry, looked up, canonical isoform): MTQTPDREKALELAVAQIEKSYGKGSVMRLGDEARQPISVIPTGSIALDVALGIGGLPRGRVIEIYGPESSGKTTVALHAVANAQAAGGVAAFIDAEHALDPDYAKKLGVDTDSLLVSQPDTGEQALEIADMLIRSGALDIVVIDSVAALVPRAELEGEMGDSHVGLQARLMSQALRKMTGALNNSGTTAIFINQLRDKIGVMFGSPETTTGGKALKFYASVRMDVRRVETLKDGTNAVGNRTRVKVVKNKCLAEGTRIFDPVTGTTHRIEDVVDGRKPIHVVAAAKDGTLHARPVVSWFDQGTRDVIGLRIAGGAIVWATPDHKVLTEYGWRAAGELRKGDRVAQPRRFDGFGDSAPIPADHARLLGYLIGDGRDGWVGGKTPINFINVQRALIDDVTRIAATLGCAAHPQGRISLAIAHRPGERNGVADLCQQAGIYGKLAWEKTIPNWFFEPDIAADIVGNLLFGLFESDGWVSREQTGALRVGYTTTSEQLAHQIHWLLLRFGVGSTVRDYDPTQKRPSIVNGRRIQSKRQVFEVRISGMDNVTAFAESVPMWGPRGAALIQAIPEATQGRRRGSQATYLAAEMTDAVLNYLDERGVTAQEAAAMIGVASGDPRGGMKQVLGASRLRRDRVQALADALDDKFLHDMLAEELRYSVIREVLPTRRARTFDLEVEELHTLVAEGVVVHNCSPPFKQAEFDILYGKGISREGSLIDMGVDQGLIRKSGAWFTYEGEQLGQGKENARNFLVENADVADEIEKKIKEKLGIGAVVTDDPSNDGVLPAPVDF
# GDH-TPI counter-1: counter-screen for M. tuberculosis FBA inhibitors: GDH-TPI coupled enzymes; inhibition, % at 4.8 µM; GDH-TPI coupled enzyme counterscreen, NADH absorbance; actives 1.2% (n = 360,000); AID 588335; in the data active means inhibition above about 30%;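 further: 0% = DMSO wells and 100% = wells lacking the enzyme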
# Rv3671c protease: Rv3671c (M. tuberculosis) protease inhibition; P9WHR9; inhibition, % at 5.96 µM; actives 0.048% (n = 320,000); in the data active means inhibition above about 38%;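 further: extracellular domain of Rv3671c used as enzyme; 0% = enzyme with DMSO and 100% = no enzyme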
# UGM FP inh: blocks M. tuberculosis UGM enzyme. inhibition, % at 10 µM. P9WIQ1. actives 0.06% (n = 320,000). purified UGM, fluorescence polarization probe displacement; in the data active means inhibition above about 10%, passing the limit was not always enough
# Mtb FBA inh conf: Mtb FBA inhibition, confirmed; shares compounds with Mtb FBA inh; purified M. tuberculosis FBA, fluorescence read-out; inhibition, % at 1 µM; actives 78% (n = 5,600);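 further: 0% = vehicle wells and 100% = reference inhibitor wells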
# GDH-TPI counter-2: counter-screen for M. tuberculosis FBA inhibitors: GDH-TPI coupled enzyme inhibition. shares compounds with Mtb FBA inh. GDH-TPI coupled enzyme counterscreen, fluorescence. inhibition, % at 1 µM. actives 81% (n = 5,600). AID 652141; in the data active means inhibition above about 10%
# GDH-TPI DR: counter-screen for M. tuberculosis FBA inhibitors: GDH-TPI dose response | shares compounds with Mtb FBA inh | GDH-TPI coupled enzyme assay, fluorescence, artifact counterscreen | IC50, µM | actives 79% (n = 170); call rule not given here
# Active calls of the source: *; i = inactive; x = not tested or not shown; + = active, no number. Hits are enriched below; roughly 4.1% of the tested compounds scored in any of these assays. Unless noted, no stated cut-off is given here; in the data, active means inhibition above about 27%; inactive means the rest.
SMILES,Mtb FBA inh,BH1578 lux ind,RecA splice inh,GDH-TPI counter-1,Rv3671c protease,UGM FP inh,Mtb FBA inh conf,GDH-TPI counter-2,others
O=C1CCCN1S(=O)(=O)c1ccc(F)cc1,2.8,i,-0.8,9.4,7.6,1.1,x,x,
CCN(CC)CCNS(=O)(=O)c1ccc2c3c(cccc13)C(=O)N2,54.0*,-1.5,-200.8,8.6,3.8,0.6,61.2*,59.9*,
O=C(O)COc1c(-c2ccco2)oc2ccccc2c1=O,46.2*,-0.8,-0.7,24.5,-8.0,0.0,+,+,
CC1CCCC(C)N1CC(O)COC1CCC(C(C)(C)C)CC1 (stereo unspecified),28.6*,0.7,-0.9,-6.4,2.5,-0.7,112.0*,98.1*,
Cc1cc(=O)oc2cc(NC(=O)c3ccccc3Cl)ccc12,95.6*,i,-1.1,22.2,-4.8,-0.1,0.0,0.3,
COc1ccc2sc(-c3ccc(SC)cc3)c(C#CC(C)(C)O)c2c1,30.3*,i,x,39.0*,-15.7,0.9,-1.0,-0.3,
CN1CCN(C(=O)c2ccc(-c3cccs3)s2)CC1,49.6*,-0.4,-3.1,13.3,-3.5,0.0,23.4,18.4*,
N#Cc1nc(-c2ccccc2Cl)oc1N1CCOCC1,33.4*,i,3.0,28.7,-6.9,-1.0,113.1*,92.3*,
O=c1cc(/C=C/c2c(F)cccc2Cl)[nH]c2ccccc12,45.3*,-5.1,-12.8,14.3,-50.9,-1.4,52.6*,32.8*,
CC1(C)CCC[C@]2(C)[C@H]3CC(=O)O[C@]3(C)CC[C@@H]12,91.1*,i,-0.8,-3.0,-3.8,-0.9,197.4*,146.5*,
O=C(CCS(=O)(=O)c1ccccc1)NNC(=O)COc1ccc(F)cc1,1.3,i,x,5.7,-3.2,1.5,x,x,
O=c1nc(-c2ccccc2Cl)c2cc(F)ccc2[nH]1,53.1*,i,-8.3,5.1,1.4,-3.1,52.6*,46.2*,
CC(=O)N1CCN(C2=NC(=O)/C(=C\c3cccs3)S2)CC1,-4.0,-0.4,2.5,7.9,-3.9,-2.1,x,x,
CC1CCc2c(sc(NC(=O)CSc3ncn[nH]3)c2C#N)C1 (stereo unspecified),-1.8,i,0.5,4.8,-2.4,-0.6,x,x,
Cc1ccccc1CS(=O)(=O)CCC(=O)N1CCN(c2ccc(N3CCOCC3)nn2)CC1,35.0*,-0.4,-5.0,0.0,-0.3,-0.2,66.4*,59.5*,
CSc1ncccc1C(=O)OCC(=O)NC1CCC(C)CC1 (stereo unspecified),-2.9,i,x,2.2,-3.5,-1.4,x,x,
O=C1Nc2ccc(S(=O)(=O)NCc3ccccn3)c3cccc1c23,76.5*,i,-67.4,11.2,x,x,66.8*,52.5*,
CCOc1ccc2c(c1)c(N=NC(=N)N)c(O)n2C,-7.2,1.0,3.3,17.0,3.4,-1.6,x,x,
CCN(CC(=O)Nc1ccc(NC(C)=O)cc1)C(=O)c1ccc(N2CCCC2)c([N+](=O)[O-])c1,-2.9,-0.1,x,3.5,x,x,x,x,
Cc1cc(=O)oc2c(C)c(OC(C)C(=O)NCCN3CCOCC3)ccc12 (stereo unspecified),12.6,i,-1.5,5.0,5.4,1.1,x,x,
N#C/C(=C\c1ccc(O)c(O)c1)C(=O)N1CCCC1,-9.3,1.6,-1.0,7.2,3.2,-5.0,x,x,
CC(C)CN1Cc2cc(-c3cccc(F)c3)ccc2-n2nncc2C1,8.5,x,x,x,x,x,x,x,
COc1cc2ccnc(C=NO)c2cc1OC,42.2*,0.3,x,12.9,x,x,121.7*,94.9*,
O=c1c2c(nc3cc(-c4ccc(F)cc4)[nH]n13)CCC2,38.0*,-0.4,-1.6,4.3,-2.5,-2.6,118.9*,81.5*,
CCCCNC(=O)CCn1nc(-c2ccc(C)cc2)c2ccccc2c1=O,-0.4,i,4.9,-1.3,2.4,2.0,x,x,
SMILES,Mtb FBA inh,BH1578 lux ind,RecA splice inh,GDH-TPI counter-1,Rv3671c protease,UGM FP inh,Mtb FBA inh conf,GDH-TPI counter-2,others
Cc1ccc(F)cc1NC(=O)COC(=O)COc1ccc(C#N)cc1,-0.6,-0.7,1.5,2.4,-5.0,x,x,x,
COc1ccc(-c2cc(C(F)F)nc(-n3nc(C)cc3C)n2)cc1,52.3*,i,-1.3,9.3,1.8,2.3,62.8*,44.4*,
CCCCn1c(N)c(N(CC(C)C)C(=O)CCNC(=O)c2ccc([N+](=O)[O-])cc2)c(=O)[nH]c1=O,0.4,i,x,4.2,x,x,x,x,
Cc1cccn2c(=O)c(/C=C(\C#N)C(=O)NC3CCS(=O)(=O)C3)c(Oc3ccc(F)cc3)nc12 (stereo unspecified),31.5*,-4.8,-0.9,-3.0,-2.7,-0.3,+,+,
CCOC(=O)C1CC2=C(CCCC2=O)NC1=O (stereo unspecified),2.2,3.3,x,-3.6,x,x,x,x,
COc1ccc2[nH]c(-c3ccc(C)cc3)cc(=O)c2c1,44.2*,5.0,-8.8,17.5,1.6,0.1,+,165.2*,
O=[N+]([O-])c1ccc(-c2cc(-c3ccc(Cl)cc3)n[nH]2)cc1,-0.7,-0.5,3.0,26.7,-19.3,-0.4,x,x,
CCOc1ccccc1CNC(=O)c1ccc2c(c1)N(CC)CCS2,74.3*,-0.1,-8.4,13.9,3.5,3.6,25.6,20.9*,
CC(=O)c1sc2nc(C)cc(C)c2c1N,22.2,-1.0,-89.3,19.4,-9.7,-1.6,x,x,
O=C(Cn1c(=O)oc2ccccc21)N1CCN(c2ccc(N3CCOCC3)nn2)CC1,28.4*,-0.3,-4.0,14.1,-3.3,-0.9,132.0*,80.1*,
CCN1C(=O)/C(=C\c2cccc(OC(=O)c3ccco3)c2)SC1=S,1.7,i,0.8,2.3,-9.6,3.5,x,x,
COc1ccc2[nH]c3c(N4CCN(Cc5ccc6c(c5)OCO6)CC4)ncnc3c2c1,34.9*,0.5,3.0,17.1,19.5,-0.1,79.0*,52.6*,
Cc1ccc(S(=O)(=O)c2cc3c(=O)n4ccccc4nc3n(C3CCCC3)c2=N)cc1,5.2,-0.7,-26.1,11.2,-2.8,0.4,x,x,
COC(=O)C1(C)NC(=O)c2ccccc2N1 (stereo unspecified),29.9*,-0.4,0.3,0.0,1.0,-2.9,38.8*,42.0*,
COc1ccc(N2CCN(C(=O)COC(=O)c3oc4ccc(OC)cc4c3C)CC2)cc1,13.7,-1.4,-0.6,5.2,-4.9,-0.7,x,x,
CCCCc1cc(=O)oc2cc(C)cc(OCC(=O)NCc3cccnc3)c12,45.9*,-0.4,-0.3,10.9,-10.7,1.6,18.8,13.0*,
Cc1cc(NC(=O)c2cc(-c3ccc(C)s3)nc3ccccc23)no1,28.9*,-0.3,-0.5,11.3,-7.5,2.1,+,179.5*,
Cc1nc2c(-c3ccccc3)c[nH]n2c(=O)c1Cc1ccccc1,12.3,23.7,-0.4,-2.9,-3.7,-1.8,x,x,
O=C(NC1CCS(=O)(=O)C1)c1ccc(Br)o1 (stereo unspecified),-1.2,i,1.6,-1.8,2.5,3.6,x,x,

# From PubChem BioAssay
